Results as given in the supplement of paper PMC6555819.

Key:
Assay in all cases: PBM binding z-score (relative to random genomic background probes); higher = stronger binding; sequences stand for … in GC…GCGATTGACAGCGTAGAATGAAGG
[1] = test system: FXR:RXRa (NR concentration 270 nM, RXRa partner concentration 90 nM)
How it was run: (§1)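 Antibodies against each partner of ligand-free nuclear receptor dimers (one per run) detected binding on custom Agilent 4×180K protein-binding microarrays after 1 h incubation. The double-stranded probes had 34-nt variable regions carrying direct-repeat seeds, single-nucleotide variants, half-site ablations and random human genomic background sequences. Binding z-scores, from regression-normalized fluorescence, use the random background probes as reference.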

[2] = test system: LXRa:RXRa (NR concentration 270 nM, RXRa partner concentration 90 nM)
How it was run: as §1

[3] = test system: LXRa homodimer (NR concentration 270 nM)
How it was run: as §1

[4] = test system: LXRb:RXRa (NR concentration 270 nM, RXRa partner concentration 90 nM)
How it was run: as §1

[5] = test system: LXRb homodimer (NR concentration 270 nM)
How it was run: as §1

[6] = test system: PPARa:RXRa (NR concentration 270 nM, RXRa partner concentration 90 nM)
How it was run: as §1

[7] = test system: PPARg:RXRa (NR concentration 180 nM, RXRa partner concentration 90 nM)
How it was run: as §1

[8] = test system: PPARg:RXRa 270nM:90nM, anti-RXR (NR concentration 270 nM, RXRa partner concentration 90 nM)
How it was run: as §1

[9] = test system: PPARg:RXRa 30nM:10nM, anti-RXR (NR concentration 30 nM, RXRa partner concentration 10 nM)
How it was run: as §1

[10] = test system: PPARg:RXRa 90nM:30nM, anti-RXR (NR concentration 90 nM, RXRa partner concentration 30 nM)
How it was run: as §1

[11] = test system: PPARg:RXRa DBDmut IVT, anti-RXR (DBD mutation: RXRa K156A/R161A, NR concentration 270 nM, RXRa partner concentration 90 nM)
How it was run: as §1

[12] = test system: PPARg:RXRa IVT, anti-PPARg (NR concentration 270 nM, RXRa partner concentration 90 nM)
How it was run: as §1

[13] = test system: PPARg DBDmut:RXRa IVT, anti-PPARg (DBD mutation: PPARg1 K132A/R137A, NR concentration 270 nM, RXRa partner concentration 90 nM)
How it was run: as §1

[14] = test system: PPARg DBDmut IVT, anti-PPARg (DBD mutation: PPARg1 K132A/R137A, NR concentration 270 nM)
How it was run: as §1

[15] = test system: PPARg homodimer (NR concentration 180 nM)
How it was run: as §1

[16] = test system: PXR:RXRa (NR concentration 270 nM, RXRa partner concentration 90 nM)
How it was run: as §1

[17] = test system: PXR homodimer (NR concentration 270 nM)
How it was run: as §1

[18] = test system: RARa:RXR (NR concentration 270 nM, RXRa partner concentration 90 nM)
How it was run: as §1

[19] = test system: RARa homodimer (NR concentration 270 nM)
How it was run: as §1

[20] = test system: RARb:RXRa (NR concentration 270 nM, RXRa partner concentration 90 nM)
How it was run: as §1

Sequence	PBM binding z-score [1]	PBM binding z-score [2]	PBM binding z-score [3]	PBM binding z-score [4]	PBM binding z-score [5]	PBM binding z-score [6]	PBM binding z-score [7]	PBM binding z-score [8]	PBM binding z-score [9]	PBM binding z-score [10]	PBM binding z-score [11]	PBM binding z-score [12]	PBM binding z-score [13]	PBM binding z-score [14]	PBM binding z-score [15]	PBM binding z-score [16]	PBM binding z-score [17]	PBM binding z-score [18]	PBM binding z-score [19]	PBM binding z-score [20]
TCATCTAGGTAAACAGGTGAAAGTCCGTAAGTTA	1.02	0.956	0.17	1.04	0.174	2.4	3.14	3.94	3.92	3.86	4.8	5.11	1.31	1.14	0.609	0.409	0.487	0.888	0.849	0.534
CCTGCTAGGTCATGGTCAGCTAATCTACAGTATG	3.81	2.6	0.19	1.83	-0.244	3.52	2.37	2.98	0.934	1.97	4.5	4.22	0.0201	0.284	0.79	1.41	0.115	2.34	0.369	3.95
ATTTGTAGGTTAAGGGTCATTCAGGTTGGTTCGC	5.48	5.5	4.38	4.97	2.76	6.21	11.5	9.95	11.8	12.1	6.4	7.15	4.62	2.85	7.55	5.87	3.82	6.91	4.5	3.9
GATAGAGGGTCAAGGCCAGAGTACGCGTATTGAT	5.49	3.11	-0.2	2.76	-0.344	4.99	4.72	4.24	1.61	4.04	2.88	3.71	0.404	0.208	1.98	2.84	0.414	3.34	0.0585	4.12
TTAGACAGGTGAAGGTAACTCAGGTACGCAGTCG	0.437	1.75	-0.26	0.818	-0.0711	1.07	0.825	1.33	1.9	1.54	1.15	1.49	1.36	0.841	0.811	0.344	-0.00345	0.387	0.607	0.951
TTACCAAGGTAAGCTGAGGTCGTTGATCCAACTC	0.46	2.12	-0.287	0.881	-0.769	1.3	-0.244	0.0724	-0.421	-0.31	-0.0286	0.407	-0.293	-0.159	-0.361	3.52	0.144	1.9	-1.52	0.571
TAGCCTAGGTCAGATCGGGACAGTATACGCTATA	3.31	1.3	-0.0323	1.07	-0.146	1.82	0.86	0.922	0.0788	0.727	0.601	1.73	-0.45	-0.46	0.479	1.74	-0.545	1.11	-0.615	3.11
